Test results taken from PubChem BioAssay (NCATS).
Records with an inconclusive call do not appear. Unmarked numbers belong to inactive results. Calls come from the whole dose curve; as a rule, active = well fitted inhibition curve with a large enough effect; inconclusive = small, poorly fitted or top-dose-only effect; inactive = flat fitted curve, though single readings scatter.

The compounds below were run on CP256 (assay: qHTS profiling for inhibitors of Plasmodium falciparum proliferation (AID 504749;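 note: 0% = DMSO vehicle and full inhibition = artemisinin control; nearly all actives have a fitted effect of over 60% in size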)). Conditions: P. falciparum in erythrocytes, SYBR Green DNA, 72 h; series mostly up to 28.7 µM; activity, negative = inhibition: at the top concentration.
Method in brief: (§1)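 P. falciparum-infected erythrocytes (0.3% parasitemia, 2.5% hematocrit final) were exposed to compounds for 72 h at 37 C in 5% CO2, then lysed with SYBR Green buffer overnight at room temperature; parasite DNA fluorescence was normalized to artemisinin and DMSO controls.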

Row | SMILES | activity, negative = inhibition
1 | CCCOC(=O)c1ccccc1O | -28.2%
2 | COc1cc2c(cc1OC)[C@@H](Cc1cc(OC)c(OC)c(OC)c1)[N+](C)(CCCOC(=O)CC/C=C/CCC(=O)OCCC[N+]1(C)CCc3cc(OC)c(OC)cc3[C@H]1Cc1cc(OC)c(OC)c(OC)c1)CC2 (stereo partly drawn) | 5.9%
3 | OC[C@H]1O[C@@](CO)(O[C@H]2O[C@H](CO)[C@@H](O)[C@H](O)[C@H]2O)[C@@H](O)[C@@H]1O | -11.7%
4 | CCC(Cc1c(I)cc(I)c(O)c1I)C(=O)O (stereo not drawn) | -8.02%
5 | Nc1ncnc2c1ncn2CCOCP(=O)(O)O | 2.67%
6 | O=C(O)CCC/C=C\C[C@@H]1[C@@H](/C=C/[C@@H](O)COc2cccc(Cl)c2)[C@H](O)C[C@@H]1O | 9.87%
7 | N=C(N)n1cccn1 | -0.773%
8 | CCSc1ccc2c(c1)N(CCCN1CCN(C)CC1)c1ccccc1S2 | -0.768% [at 12.8 µM]
9 | CC(C)c1nc(N(C)S(C)(=O)=O)nc(-c2ccc(F)cc2)c1/C=C/C(O)CC(O)CC(=O)O (stereo not drawn) | 12.3%
10 | CCOC(C)OCC | 3.65%
11 | NCCN | 2.18%
12 | CC(CC=O)CCCC(C)(C)O (stereo not drawn) | 1.34%
13 | CC(C)(COP(=O)(O)OP(=O)(O)OC[C@H]1O[C@@H](n2cnc3c(N)ncnc32)[C@H](O)[C@@H]1OP(=O)(O)O)C(O)C(=O)NCCC(=O)NCCS (stereo partly drawn) | -5.85%
14 | O=C1c2ccccc2CN2C(=O)c3ccccc3CN12 | -0.769%
15 | O=C1c2ccccc2C(=O)C1c1ccc(F)cc1 | -0.892%
16 | CNC(=O)C[C@@H](N)C(=O)N[C@@H](C(=O)N[C@@H]1C(=O)N2[C@@H]1SC(C)(C)[C@@H]2C(=O)O)c1ccc(O)cc1 | 0.981%
17 | CCCCCc1ccc(C)cc1O | 1.88%
18 | C=CC(C)(O)CC/C=C(\C)CCC=C(C)C (stereo not drawn) | 4.79%
19 | Cc1ccc(S(=O)(=O)NCl)cc1 | -13.6%
20 | CN1c2c(nc(N)[nH]c2=O)NCC1CNc1ccc(C(=O)NC(CCC(=O)O)C(=O)O)cc1 (stereo not drawn) | 1.55%

Row | SMILES | activity, negative = inhibition
21 | NC(=O)[C@@H]1CCCN1C(=O)[C@H](Cc1cnc[nH]1)NC(=O)[C@@H]1CCC(=O)N1 | -0.519%
22 | CN(C)CCOc1ccc(/C(=C(/CCCl)c2ccccc2)c2ccccc2)cc1 | -4.24%
23 | CC1(O)CCC(C(C)(C)O)CC1 (stereo not drawn) | 0.433%
24 | COc1ccccc1N1CCN(CCCC(=O)c2ccc(F)cc2)CC1 | -0.286%
25 | CC(C)[C@@H](N)C(=O)O | 7.42%
26 | CN(C)c1ccc(C(=C2C=CC(=[N+](C)C)C=C2)c2c(O)c(S(=O)(=O)[O-])cc3cc(S(=O)(=O)O)ccc23)cc1 | -21.3%
27 | COc1cc(S(C)=O)ccc1-c1nc2ncccc2[nH]1 (stereo not drawn) | 0.889%
28 | Oc1cc(O)cc(O)c1 | 8.26%
29 | N[C@H](CC(=O)O)C(=O)O | 11.7%
30 | C/C=C/C=C/C(=O)O | 3.16%
31 | C=C(C)C1CC=C(C)CC1 (stereo not drawn) | 6.13%
32 | Nc1ncnc2c1ncn2[C@H]1CC[C@@H](CO)O1 | 3.46%
33 | NCC[C@H](O)C(=O)N[C@@H]1C[C@H](N)[C@@H](O[C@H]2O[C@H](CN)CC[C@H]2N)[C@H](O)[C@H]1O[C@H]1O[C@H](CO)[C@@H](O)[C@H](N)[C@H]1O | 1.89%
34 | [O]=[Bi][O]C(=O)[O][Bi]=[O] | 0.149%
35 | Cc1c(Cl)cccc1Nc1ncccc1C(=O)O | 7.99%
36 | CC1(C)S[C@@H]2[C@H](NC(=O)C3(N)CCCCC3)C(=O)N2[C@H]1C(=O)O | 1.67%
37 | CCCCCCCCCCCC(=O)OCC(O)CO (stereo not drawn) | -1.05%
38 | COc1ccc(C(=O)c2ccc(C)cc2)c(O)c1 | 4.98%
39 | O=C1NCCN1c1ncc([N+](=O)[O-])s1 | -7.3% [at 12.8 µM]

What follows are compounds tested on CP260 in the same assay as above. Conditions: P. falciparum in erythrocytes, SYBR Green DNA, 72 h; series mostly up to 28.7 µM; activity, negative = inhibition: at the top concentration.
Method in brief: as §1

Row | SMILES | activity, negative = inhibition
40 | CCCOC(=O)c1ccccc1O | -1.95%
41 | COc1cc2c(cc1OC)[C@@H](Cc1cc(OC)c(OC)c(OC)c1)[N+](C)(CCCOC(=O)CC/C=C/CCC(=O)OCCC[N+]1(C)CCc3cc(OC)c(OC)cc3[C@H]1Cc1cc(OC)c(OC)c(OC)c1)CC2 (stereo partly drawn) | 8.49%
42 | OC[C@H]1O[C@@](CO)(O[C@H]2O[C@H](CO)[C@@H](O)[C@H](O)[C@H]2O)[C@@H](O)[C@@H]1O | 8.78%
43 | CCC(Cc1c(I)cc(I)c(O)c1I)C(=O)O (stereo not drawn) | -12.9%
44 | Nc1ncnc2c1ncn2CCOCP(=O)(O)O | 2.48%
45 | O=C(O)CCC/C=C\C[C@@H]1[C@@H](/C=C/[C@@H](O)COc2cccc(Cl)c2)[C@H](O)C[C@@H]1O | -2.37%
46 | N=C(N)n1cccn1 | -1.12%
47 | CCSc1ccc2c(c1)N(CCCN1CCN(C)CC1)c1ccccc1S2 | -10.9% [at 12.8 µM]
48 | CC(C)c1nc(N(C)S(C)(=O)=O)nc(-c2ccc(F)cc2)c1/C=C/C(O)CC(O)CC(=O)O (stereo not drawn) | 10.9%
49 | CCOC(C)OCC | 4.27%
50 | NCCN | -1.68%
51 | CC(CC=O)CCCC(C)(C)O (stereo not drawn) | 8.73%
52 | CC(C)(COP(=O)(O)OP(=O)(O)OC[C@H]1O[C@@H](n2cnc3c(N)ncnc32)[C@H](O)[C@@H]1OP(=O)(O)O)C(O)C(=O)NCCC(=O)NCCS (stereo partly drawn) | 9.4%
53 | O=C1c2ccccc2CN2C(=O)c3ccccc3CN12 | 2.58%
54 | O=C1c2ccccc2C(=O)C1c1ccc(F)cc1 | 2.45%
55 | CNC(=O)C[C@@H](N)C(=O)N[C@@H](C(=O)N[C@@H]1C(=O)N2[C@@H]1SC(C)(C)[C@@H]2C(=O)O)c1ccc(O)cc1 | 6.17%
56 | CCCCCc1ccc(C)cc1O | 1%
57 | C=CC(C)(O)CC/C=C(\C)CCC=C(C)C (stereo not drawn) | 1.61%
58 | Cc1ccc(S(=O)(=O)NCl)cc1 | 6.33%
59 | CN1c2c(nc(N)[nH]c2=O)NCC1CNc1ccc(C(=O)NC(CCC(=O)O)C(=O)O)cc1 (stereo not drawn) | 9.65%

Row | SMILES | activity, negative = inhibition
60 | NC(=O)[C@@H]1CCCN1C(=O)[C@H](Cc1cnc[nH]1)NC(=O)[C@@H]1CCC(=O)N1 | 3.22%
61 | CN(C)CCOc1ccc(/C(=C(/CCCl)c2ccccc2)c2ccccc2)cc1 | -8.17%
62 | CC1(O)CCC(C(C)(C)O)CC1 (stereo not drawn) | 0.659%
63 | COc1ccccc1N1CCN(CCCC(=O)c2ccc(F)cc2)CC1 | 1.6%
64 | CC(C)[C@@H](N)C(=O)O | -5.99%
65 | CN(C)c1ccc(C(=C2C=CC(=[N+](C)C)C=C2)c2c(O)c(S(=O)(=O)[O-])cc3cc(S(=O)(=O)O)ccc23)cc1 | -7.33%
66 | COc1cc(S(C)=O)ccc1-c1nc2ncccc2[nH]1 (stereo not drawn) | -4.09%
67 | Oc1cc(O)cc(O)c1 | 0.17%
68 | N[C@H](CC(=O)O)C(=O)O | 8.36%
69 | C/C=C/C=C/C(=O)O | 0.516%
70 | C=C(C)C1CC=C(C)CC1 (stereo not drawn) | 4.03%
71 | Nc1ncnc2c1ncn2[C@H]1CC[C@@H](CO)O1 | 1.35%
72 | NCC[C@H](O)C(=O)N[C@@H]1C[C@H](N)[C@@H](O[C@H]2O[C@H](CN)CC[C@H]2N)[C@H](O)[C@H]1O[C@H]1O[C@H](CO)[C@@H](O)[C@H](N)[C@H]1O | 0.817%
73 | [O]=[Bi][O]C(=O)[O][Bi]=[O] | 4.26%
74 | Cc1c(Cl)cccc1Nc1ncccc1C(=O)O | 2.97%
75 | CC1(C)S[C@@H]2[C@H](NC(=O)C3(N)CCCCC3)C(=O)N2[C@H]1C(=O)O | -0.502%
76 | CCCCCCCCCCCC(=O)OCC(O)CO (stereo not drawn) | -0.305%
77 | COc1ccc(C(=O)c2ccc(C)cc2)c(O)c1 | -22.7%
78 | O=C1NCCN1c1ncc([N+](=O)[O-])s1 | -1.17% [at 12.8 µM]
